Measured values: PubChem BioAssay (Tox21)
Unmarked numbers belong to inactive results. Inconclusive results are not listed. Entries that show only a call come without a potency. Active and inactive are the calls of the source. Unless noted, the call rests on the fitted dose curve; in most records, active means well fitted curve in the direction sought with a large enough effect in the repeat runs; inconclusive means weak or mixed curves; inactive means no such curve, though single readings can be large; an effect the other way counts as inactive or inconclusive.

Tests used:
[1] = target: Thyrotropin receptor (Homo sapiens) (UniProt P16473); test: qHTS assay to identify small molecule antagonists of the thyroid stimulating hormone receptor (TSHR) signaling pathway (AID 1259385; calls by dose curve; further: nearly all actives have a fitted effect of over 20% in size)
Thyrotropin receptor (Homo sapiens), sequence (P16473 whole entry, looked up): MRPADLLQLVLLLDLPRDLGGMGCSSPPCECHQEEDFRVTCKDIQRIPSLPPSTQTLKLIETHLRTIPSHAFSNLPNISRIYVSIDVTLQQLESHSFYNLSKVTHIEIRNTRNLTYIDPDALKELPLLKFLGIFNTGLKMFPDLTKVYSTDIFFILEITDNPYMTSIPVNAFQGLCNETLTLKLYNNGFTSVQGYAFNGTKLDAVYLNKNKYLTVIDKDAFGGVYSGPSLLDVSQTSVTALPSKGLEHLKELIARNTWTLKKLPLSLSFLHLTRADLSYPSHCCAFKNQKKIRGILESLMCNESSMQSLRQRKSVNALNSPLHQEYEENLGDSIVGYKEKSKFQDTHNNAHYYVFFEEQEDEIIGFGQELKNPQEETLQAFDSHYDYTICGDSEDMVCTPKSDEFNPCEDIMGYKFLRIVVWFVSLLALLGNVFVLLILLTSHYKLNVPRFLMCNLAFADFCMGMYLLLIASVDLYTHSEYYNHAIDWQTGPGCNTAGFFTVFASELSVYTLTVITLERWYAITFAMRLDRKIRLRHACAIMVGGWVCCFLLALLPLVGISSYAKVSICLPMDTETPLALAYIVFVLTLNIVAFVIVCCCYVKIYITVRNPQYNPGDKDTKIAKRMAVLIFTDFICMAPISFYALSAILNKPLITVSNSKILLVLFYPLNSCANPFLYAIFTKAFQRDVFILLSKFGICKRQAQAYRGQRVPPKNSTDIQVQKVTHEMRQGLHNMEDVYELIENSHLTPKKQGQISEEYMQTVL
Method in brief: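 Antagonist mode: compound-treated TSHR-expressing HEK293 cells were stimulated with 1.5 ng/mL TSH (final) in presence of Ro20-1724 for 30 min at RT. HTRF cAMP detection after 1 h; each compound tested at 15 concentrations, triplicate.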

[2] = qHTS assay to identify small molecule agonists of the estrogen receptor alpha (ER-alpha) signaling pathway in the presence of an antagonist - cell viability counter screen (AID 1259386);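 further: series mostly up to about 92 µM; cells exposed to compounds for 22 h at 37 °C before the viability read; nearly all actives have a fitted effect of over 30% in size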
Method in brief: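 Cells are starved of estrogens for 5 days in charcoal-stripped serum, seeded for 24hr and co-treated with ICI-182,780 (10.0nM final) and test compounds. After 22hr at 37C, viability is read as CellTiter-Fluor fluorescence.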

[3] = target: Progesterone receptor (Homo sapiens) (UniProt P06401); test: qHTS assay to identify small molecule agonists of the progesterone receptor (PR) signaling pathway (AID 1346784; calls by dose curve; further: nearly all actives have a fitted effect of over 30% in size)
Progesterone receptor (Homo sapiens), sequence (P06401 whole entry, looked up): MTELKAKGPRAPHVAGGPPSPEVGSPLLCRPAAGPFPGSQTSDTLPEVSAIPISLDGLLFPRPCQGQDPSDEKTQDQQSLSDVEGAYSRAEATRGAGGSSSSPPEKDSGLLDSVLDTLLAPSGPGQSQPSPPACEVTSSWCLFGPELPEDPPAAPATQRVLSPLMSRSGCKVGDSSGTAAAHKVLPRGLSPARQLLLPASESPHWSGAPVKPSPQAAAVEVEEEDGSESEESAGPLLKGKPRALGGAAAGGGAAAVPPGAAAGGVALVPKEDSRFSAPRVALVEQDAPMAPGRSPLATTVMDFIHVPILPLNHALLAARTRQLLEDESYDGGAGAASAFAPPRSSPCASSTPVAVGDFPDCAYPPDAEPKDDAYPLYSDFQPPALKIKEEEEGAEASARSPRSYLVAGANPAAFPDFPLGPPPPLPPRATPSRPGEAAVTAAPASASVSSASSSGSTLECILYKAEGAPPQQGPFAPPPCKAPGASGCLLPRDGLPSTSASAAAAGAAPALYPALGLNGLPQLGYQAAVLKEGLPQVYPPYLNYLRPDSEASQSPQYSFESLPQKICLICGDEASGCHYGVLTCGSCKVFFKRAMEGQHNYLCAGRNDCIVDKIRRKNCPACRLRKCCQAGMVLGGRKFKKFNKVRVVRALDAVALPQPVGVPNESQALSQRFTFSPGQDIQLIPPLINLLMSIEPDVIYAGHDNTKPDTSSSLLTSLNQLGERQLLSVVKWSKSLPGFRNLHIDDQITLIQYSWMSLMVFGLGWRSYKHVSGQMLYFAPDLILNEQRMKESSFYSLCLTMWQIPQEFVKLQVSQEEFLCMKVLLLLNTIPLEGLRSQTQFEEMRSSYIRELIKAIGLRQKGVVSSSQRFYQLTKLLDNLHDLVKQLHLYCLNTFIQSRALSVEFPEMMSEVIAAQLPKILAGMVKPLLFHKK
Method in brief: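 Compounds were tested for PR agonism in HEK 293T cells bearing a beta-lactamase gene under UAS control. Treatment lasted 16 hr at 37C; signal came from fluorescence of a FRET substrate.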

[4] = target: Progesterone receptor (Homo sapiens) (UniProt P06401); test: qHTS assay to identify small molecule antagonists of the progesterone receptor (PR) signaling pathway (AID 1346795; active means well fitted inhibition curve with a large enough effect in the signal ratio in the repeat runs, not every such curve was filed as active; the % refers to the signal ratio; further: potency means the concentration at half of the fitted maximal effect)
Method in brief: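 In HEK293T cells bearing the PR-UAS-bla reporter, compound effects on promegestone-driven (1 nM) beta-lactamase expression are assessed after 16 hr using a fluorescent FRET substrate incubated 2 hr at room temperature.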

[5] = qHTS assay to identify small molecule antagonists of the progesterone receptor (PR) signaling pathway - cell viability counter screen (AID 1346798); further: series mostly up to about 92 µM; nearly all actives have a fitted effect of over 50% in size
Method in brief: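 Following a 4 hr attachment, PR-UAS-bla HEK293T cells in charcoal-stripped FBS medium were exposed to compounds with R5020 for 16 hr; CellTiter-Glo was added and luminescence read after 30 min at room temperature.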

[6] = qHTS assay to identify small molecule agonists of the progesterone receptor (PR) signaling pathway - cell viability counter screen (AID 1346799; calls by dose curve; further: nearly all actives have a fitted effect of over 45% in size)
Method in brief: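 Here, 3,000 PR-UAS-bla HEK293T cells per well were treated with compounds for 16 hr after a 6 hr preincubation at 37C and 5% CO2; cell viability is the CellTiter-Glo luminescence signal.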

[7] = qHTS assay to identify small molecule antagonists of the TGF-beta/Smad signaling pathway - cell viability counter screen (AID 1346824); further: nearly all actives have a fitted effect of over 50% in size
Method in brief: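 Cytotoxicity counter-screen run in the same wells as the beta-lactamase Smad reporter read: CellTiter-Glo luminescence after 30 min at room temperature. HEK 293T SBE-bla cells had 5 hr compound exposure at 37 C with TGF-beta1 (0.25 ng/mL stock).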

[8] = qHTS assay to identify small molecule agonists of the TGF-beta/Smad signaling pathway - cell viability counter screen (AID 1346829); further: top concentration of the series differs between compounds; nearly all actives have a fitted effect of over 45% in size
Method in brief: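 Here the cytotoxicity of library compounds is measured in SBE-bla HEK 293T cells treated for 5 hr, using CellTiter-Glo added to wells already read for the beta-lactamase reporter.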

[9] = qHTS assay to identify small molecule agonists of the TGF-beta/Smad signaling pathway (AID 1346859; active means well fitted activation curve with a large enough effect in the signal ratio in the repeat runs, not every such curve was filed as active; the % refers to the signal ratio; further: series mostly up to about 77 µM)
Method in brief: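 Each well held 4,000 SBE-bla HEK 293T cells incubated overnight before compound addition; 5 hr later the cleavable FRET substrate went on for 2 hr at room temperature, and fluorescence was read at two emissions.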

[10] = target: Thyrotropin-releasing hormone receptor (Homo sapiens) (UniProt P34981); test: qHTS assay to identify small molecule antagonists of the thyrotropin-releasing hormone receptor (TRHR) signaling pathway (AID 1346877; active means well fitted inhibition curve with a large enough effect in the repeat runs, not every such curve was filed as active; further: series mostly up to about 51 µM)
Thyrotropin-releasing hormone receptor (Homo sapiens), sequence (P34981 whole entry, looked up): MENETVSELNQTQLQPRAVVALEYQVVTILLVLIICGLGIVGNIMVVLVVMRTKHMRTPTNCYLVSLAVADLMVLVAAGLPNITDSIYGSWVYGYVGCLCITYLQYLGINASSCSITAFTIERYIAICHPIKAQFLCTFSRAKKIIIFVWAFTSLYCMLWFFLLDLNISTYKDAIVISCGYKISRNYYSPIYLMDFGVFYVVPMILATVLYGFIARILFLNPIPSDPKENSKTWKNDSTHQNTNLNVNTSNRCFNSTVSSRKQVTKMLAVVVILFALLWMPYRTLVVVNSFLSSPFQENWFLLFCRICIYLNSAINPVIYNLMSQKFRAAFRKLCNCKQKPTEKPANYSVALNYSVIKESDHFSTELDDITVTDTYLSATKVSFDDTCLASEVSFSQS
Method in brief: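 Cells (TRHR-HEK293) are plated and kept 18 h at 37 °C/5% CO2. A calcium-sensitive dye is added for 2 h, compound follows for 5 min at room temperature, and TRH is then given at 1 nM final.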

SMILES	Potency [1]	Potency [2]	Potency [3]	Potency [4]	Potency [5]	Potency [6]	outcome [7]	outcome [8]	outcome [9]	outcome [10]
O=C(c1ccc(Cl)cc1)c1ccc(Cl)cc1	inactive	inactive	inactive	inactive	inactive	inactive	inactive	inactive	inactive	inactive
Cc1ccc2c(Cl)cc(Cl)c(O)c2n1	inactive	inactive	inactive	inactive	inactive	inactive	inactive	inactive	inactive	inactive
CCCC(=O)OCCC(C)C	inactive	inactive	inactive	inactive	inactive	inactive	inactive	inactive	inactive	inactive
OCCCO	inactive	inactive	inactive	inactive	inactive	inactive	inactive	inactive	inactive	inactive
CCCCCCCCCCCC(=O)OCC	inactive	inactive	inactive	inactive	inactive	inactive	inactive	inactive	inactive	
FC1(F)C(F)(F)C(F)(F)C2(F)C(F)(C1(F)F)C(F)(F)C(F)(F)C1(F)C(F)(F)C(F)(F)C(F)(F)C(F)(F)C12F (stereo unspecified)	inactive	inactive	inactive	inactive	inactive	inactive	inactive	inactive	inactive	
Nc1ccc(-c2ccc(F)cc2)cc1	inactive	inactive	inactive	6.11 µM (active)	inactive	inactive	inactive	inactive	inactive	inactive
COc1cccc([C@H](O)C2CCN(CCc3ccc(F)cc3)CC2)c1OC	inactive	inactive	inactive	inactive	inactive	inactive	inactive	inactive	inactive	inactive
NC(=O)c1cc[n+](CC2=C(C(=O)[O-])N3C(=O)[C@@H](NC(=O)Cc4cccs4)[C@H]3SC2)cc1	inactive	inactive	inactive	inactive	inactive	inactive	inactive	inactive	inactive	
N#CCCCC(C#N)CCC#N (stereo unspecified)	inactive	inactive	inactive	inactive	inactive	inactive	inactive	inactive	inactive	
Cc1c(N=C=O)cccc1N=C=O	inactive	inactive	inactive	inactive	inactive	inactive	inactive	inactive	inactive	inactive
C/C(=C(\CCO)SS/C(CCO)=C(\C)N(C=O)Cc1cnc(C)nc1N)N(C=O)Cc1cnc(C)nc1N	inactive	inactive	inactive	inactive	inactive	inactive	inactive	inactive	inactive	inactive
